# Compound activity deposited in PubChem by National Center for Advancing Translational Sciences (NCATS).
# WRN helicase inh = qHTS for Inhibitors of WRN Helicase. Bifunctional 3'-5' exonuclease/ATP-dependent helicase WRN (Homo sapiens), Q14191. WRN helicase unwinding, fluorescent forked duplex, kinetic. Potency, µM (doses to about 114 µM), inactives show top-dose activity change, negative = inhibition, actives largely listed as inhibitors. 360,000 tested, 0.46% active; further: potency means the concentration at half of the fitted maximal effect; nearly all actives have a fitted effect of over 55% in size
#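 Fluorescence dequenching readout, ex 525 nm/em 598 nm, kinetic mode: forked duplex DNA (100 nM final) with adjacent fluorophore and quencher unwound by WRN (20 nM final) with 2 mM ATP. Compound preincubation 15 min, room temperature.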
# USP1-UAF1 inh = Inhibitors of USP1/UAF1: Primary Screen | Ubiquitin carboxyl-terminal hydrolase 1 (Homo sapiens), O94782 | recombinant USP1/UAF1, Ub-Rhodamine cleavage fluorescence | Potency, µM (series often up to 57.1 µM), for inactives: at the highest dose activity change, negative = inhibition, actives largely listed as inhibitors | 390,000 tested, 0.23% active; further: potency means the concentration at half of the fitted maximal effect; nearly all actives have a fitted effect of over 60% in size
# Target sequence (O94782 whole entry, looked up): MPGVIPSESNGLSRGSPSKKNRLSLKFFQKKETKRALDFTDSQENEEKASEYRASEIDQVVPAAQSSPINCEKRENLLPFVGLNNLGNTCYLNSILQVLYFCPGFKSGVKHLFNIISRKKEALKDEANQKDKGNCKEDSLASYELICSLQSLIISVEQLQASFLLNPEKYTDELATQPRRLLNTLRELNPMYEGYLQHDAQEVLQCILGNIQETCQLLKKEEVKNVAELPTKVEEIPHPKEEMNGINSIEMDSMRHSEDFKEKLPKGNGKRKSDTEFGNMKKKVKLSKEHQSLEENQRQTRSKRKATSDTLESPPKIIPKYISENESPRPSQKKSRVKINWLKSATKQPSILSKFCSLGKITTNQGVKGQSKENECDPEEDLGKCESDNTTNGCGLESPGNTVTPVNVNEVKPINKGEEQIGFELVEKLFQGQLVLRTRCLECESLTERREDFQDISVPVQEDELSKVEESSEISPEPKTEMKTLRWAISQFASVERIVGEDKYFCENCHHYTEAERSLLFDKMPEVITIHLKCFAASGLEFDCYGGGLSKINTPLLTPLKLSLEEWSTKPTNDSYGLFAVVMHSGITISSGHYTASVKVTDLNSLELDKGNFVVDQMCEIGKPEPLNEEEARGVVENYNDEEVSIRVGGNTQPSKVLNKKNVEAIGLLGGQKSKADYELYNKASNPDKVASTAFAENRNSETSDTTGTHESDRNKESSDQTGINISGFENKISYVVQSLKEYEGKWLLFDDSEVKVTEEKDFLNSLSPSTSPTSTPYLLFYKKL
#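 USP1/UAF1 complex (1 nM) preincubated 15 min at room temperature with compound, then Ub-Rho substrate (150 nM final) added. Kinetic fluorescence at 480/540 nm over 6 reads at 60 s intervals; 50 mM HEPES pH 7.8, 0.5 mM EDTA, 0.1 mg/ml BSA, 1 mM TCEP, 0.01% Tween-20.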
# PI5P4Ka inh = qHTS for Inhibitors of phosphatidylinositol 5-phosphate 4-kinase (PI5P4K). 330,000 tested, 1.2% active. AID 652105, 2013. PI5P4Kalpha enzyme, ADP-Glo luminescence, 60 min; hits give low values. Phosphatidylinositol 5-phosphate 4-kinase type-2 alpha (Homo sapiens), P48426. max response, %; active means max response of -50% or lower; inconclusive means between -30% and -50%; inactive means -30% or higher; further: value at the top dose of about 77 µM
#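 Reactions run in 0.038 M HEPES pH 7.4, 0.28 mM EGTA, 0.1% CHAPS and 5% DMSO, with PI5P4Kalpha, substrate, compound and 5 microM ATP final, one hour at room temperature. Readout is ADP-Glo luminescence.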
# PLK1 PBD inh = qHTS for Inhibitors of PLK1-PDB (polo-like kinase 1 - polo-box domain): Primary Screen. AID 720504, 2013. 360,000 tested, 2.8% active. Plk1 PBD binding of FITC phosphopeptide, fluorescence polarization. Serine/threonine-protein kinase PLK1 (Homo sapiens), P53350. Potency, µM, for inactives: max response, negative = inhibition, actives largely listed as inhibitors; further: potency means the concentration at half of the fitted maximal effect; series mostly up to about 57 µM; nearly all actives have a fitted effect of over 65% in size
# USP2a inh = qHTS Assay for Inhibitors of Ubiquitin-specific Protease USP2a Using CHOP2 as the Reporter | AID 463254, 2010 | Potency, µM (top dose mostly 38.3 µM), without a hit: at the top dose activity change, negative = inhibition, usual class: inhibitors | USP2 core, Ub-CHOP2 coupled fluorogenic reporter, 485/531 | 330,000 tested, 0.01% active;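 further: potency means the concentration at half of the fitted maximal effect; plate controls were DMSO wells for no effect and full inhibition by NEM control for full effect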
#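 Cell-free coupled assay: 10nM USP2 core preincubated 30min RT with compound in Tris-HCl pH 8.0/CaCl2/CHAPS buffer, then 25nM Ub-CHOP2 and 25nM reporter substrate; fluorescence (Ex 485/Em 531) read after 60min RT, normalized to NEM inhibition, concentration-response curves fitted.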
# An asterisk follows results filed as active; ? = inconclusive; / = not tested or not shown; [ ] = dose if it differs, or a comment. Most compounds without a hit are left out; they make up all but 3.3% or so of the library. Unless noted, the call rests on the fitted dose curve; in most records, active means well fitted curve in the direction sought with a large enough effect; inconclusive means small, poorly fitted or top-dose-only effect, or another doubt; inactive means no such curve, though single readings can be large; an effect the other way counts as inactive or inconclusive. Unless noted, on the % scale 0 is the no-effect control and ±100 the full control effect.
SMILES,WRN helicase inh,USP1-UAF1 inh,PI5P4Ka inh,PLK1 PBD inh,USP2a inh
Cc1ccn2c(=S)[nH]nc2c1,4.3%,?,-78.1*,-15.6%,/
COc1ccc2ccccc2c1C1CC(=O)N2CN(Cc3ccco3)CSC2=C1C#N (centres undefined),-11.2%,?,?,18.9µM*,-8.1%
CCOC(=O)Cc1[nH]nc2c1C(c1cccc(OC)c1OC)C(C#N)=C(N)O2 (centres undefined),1.2%,-16.3%,-0.9,-10.0%,1.2%
COCCC(=O)N1CCC(Oc2ccc(C(=O)N3CCCCCC3)cc2)CC1,5.1%,-23.7%,-10.6,10.6µM*,-1.4%
CC(C)(C)c1nnc2sc(SCC(=O)N3CCc4ccccc43)nn2c1=O,4.0%,-19.4%,?,26.7µM*,1.6%
CN(C(=O)c1nn(C)c2c1COc1ccccc1-2)c1cccc(C(F)(F)F)c1,/,-7.3%,/,/,/
COc1ccc(OC)c(C2CC(=O)N3CN(c4ccccc4)CSC3=C2C#N)c1 (centres undefined),-2.6%,-23.0%,-85.1*,26.7µM*,-0.5%
O=C1ON=C(c2ccccc2)/C1=C/c1ccccc1,-3.4%,-15.5%,-27.6,5.32µM*,-2.4%
O=C(Nc1ccc(Nc2ccccc2)cc1)c1ccc(Cl)c([N+](=O)[O-])c1,-8.2%,-2.6%,-0.6,-1.2%,0.1%
Cc1ccc(Nc2nc(=O)c3cccnc3s2)cc1,-13.3%,-6.6%,/,-4.6%,3.5%
Cc1ccc(-c2cc(C(=O)Nc3ccc(SC(F)F)cc3)no2)cc1F,/,-13.1%,/,/,/
C[C@@H]1CC=C[C@H]2[C@H]1C(=O)N(Cc1ccccc1)[C@H]2c1ccc2ccccc2c1Br,-4.9%,-20.9%,0.0,23.8µM*,-0.6%
Cc1[nH]n(-c2ccccc2)c(=O)c1C(c1ccccc1C(=O)O)c1c(C)[nH]n(-c2ccccc2)c1=O,2.8%,-12.4%,2.3,-4.5%,1.7%
O=C(CS(=O)(=O)c1ccccc1)c1cc2ccccc2oc1=O,-19.4%,-22.1%,-1.1,?,-1.4%
O=C(NNC(=S)Nc1ccc(C(=O)O)c(O)c1)c1ccncc1,-16.9%,?,-85.5*,26.7µM*,/
CN(C)/C=N/c1nc2ncc(-c3ccc(Cl)cc3)c(/N=C/N(C)C)n2n1,7.9%[57.1 µM],-8.2%,-7.7,26.7µM*,0.7%
COC(=O)CCN(C(C)=O)c1ccc(N)cc1,13.1%,-8.2%,-2.9,26.7µM*,0.3%
COC(=O)c1c(C)n(-c2ccccc2)c2ccc(O)cc12,-1.8%,-3.9%,/,1.1%,0.0%
Cc1ccc(CCNC(=O)c2cc3n(n2)CCCN(Cc2ccc(C)cc2)C3=O)cc1,/,-7.5%,/,/,/
CCOC(=O)c1c(C)oc2c1c(C(c1cccnc1)N1CCOCC1)c(O)c1ccccc12 (centres undefined),-16.6%,-27.9%,-5.6,6.7µM*,-10.5%
COc1ccc(OC)c(NC(=O)c2c(NCc3ccc(OC)c(OC)c3)sc3c2CCC(C)C3)c1 (centres undefined),/,-8.1%,/,/,/
CCOc1cc(C(c2c(O)nc(SC)[nH]c2=O)c2c(O)nc(SC)[nH]c2=O)ccc1O,?,-23.1%,?,11.9µM*,/
N#CC1=C(N)OC(c2ccccc2)=C(C#N)C1c1ccc2c(c1)OCO2 (centres undefined),-14.5%,-10.0%,/,11.9µM*,0.8%
Cc1cccc(NC(=O)CSc2ncnc3sc(C)c(C)c23)n1,?,-6.6%,-23.6,-15.2%,2.3%
S=c1[nH]nc2ccccn12,5.9%,-9.5%,-84.6*,?,/
SMILES,WRN helicase inh,USP1-UAF1 inh,PI5P4Ka inh,PLK1 PBD inh,USP2a inh
CC(=O)N1CCc2cc(Br)cc(S(=O)(=O)NCCc3cccc(C)c3)c21,/,-9.8%,/,/,/
CCOC(=O)CSC1=C(C#N)C(=O)NC(c2ccc(OC)c(OC)c2)S1 (centres undefined),-12.0%,-0.7%,-72.2*,11.9µM*,0.6%
O=C1CSC(=S)N1N=Cc1ccc(Cl)s1,20µM*,-5.1%,-54.8*,0.0%,/
Cc1nn(CC(=O)Nc2ccc3c(c2)OCO3)c(C)c1Cl,-1.4%,-20.9%,-12.7,4.1%,4.0%
O=C(Cn1ncc(Cl)c(Cl)c1=O)Nc1ccc2c(c1)OCO2,-6.9%[11.6 µM],-6.9%,-51.6*,-11.2%,1.4%
CCc1cc2c(cc3c(=O)n(CC(=O)N4CCCCC4)nc(CC)n32)s1,/,-17.7%,/,/,/
O=C(NCc1cccc(Br)c1)c1ccc(-n2cnc3cccnc32)cc1,/,-14.5%,/,/,/
O=C(/C=C/c1ccccc1)Nc1cc(NC(=O)/C=C/c2ccccc2)cc(C(=O)O)c1,-6.8%[11.6 µM],?,-55.9*,-12.7%,4.4%
O=C(Nc1ccccc1C(=O)Nc1ccccc1C(=O)O)c1ccccc1,-27.7%,-18.0%,-0.1,?,1.5%
Cc1ccc(/C=C/c2onc(C)c2S(=O)(=O)N2CCC(C(=O)NCc3ccc(OC(C)C)cc3)CC2)cc1,/,-24.1%,/,/,/
Cc1ccc([N+](=O)[O-])cc1S(=O)(=O)n1ccnc1C,1.4%[57.1 µM],-5.1%,?,4.23µM*,0.0%
COc1ccccc1NC(=S)NCc1ccc(S(N)(=O)=O)cc1,-11.7%,-1.0%,-1.7,-20.4%,2.1%
Cc1cc(NC(=O)CCC(=O)N(CC2CCCO2)C(C(=O)NC2CCCC2)c2cccnc2)no1 (centres undefined),1.3%,-2.8%,-8.9,26.7µM*,1.2%
CCOc1ccc(C(=O)NCCS(=O)(=O)N2CCN(c3cccc(Cl)c3)CC2)cc1,/,-23.5%,/,/,/
COc1cccc(NC(=O)N2CCC(n3c(C)nc4cccnc43)CC2)c1,/,-10.1%,/,/,/
CCN1CCN(C(=S)c2ccc(SC)cc2)CC1,7.9%,-10.1%,-8.8,18.9µM*,-8.2%
O=C(Nc1ccccn1)c1cccs1,-23.0%,-6.2%,?,3.36µM*,/
CN(C)c1ccc(/C=C/C(=O)c2cccnc2)cc1,-16.4%,28.2µM*,0.9,51.4%,15.2%
COC(=O)c1ccc(NC(=O)Cn2ccn3nc(-c4ccc(OC)cc4)cc3c2=O)cc1,/,-4.3%,/,/,/
N#C/C(=C\c1ccc(C#N)cc1)C(=O)c1ccccc1,-20.9%,-14.7%,-14.4,4.74µM*,-1.4%
